# Measurements from PubChem BioAssay.
# “And” between values parts separate entries of the source, which are not always exact repeats. Identical values can stand only once. Records with an inconclusive call do not appear. The source made the active and inactive calls.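 The calls were made as follows, unless noted: active = normalized viability below 100% at a tested concentration; inactive = the rest.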
# Assays:
# [1] = viability loss in pontine glioma line – cell-based, SU-DIPG-XXV, MIPE5.0, CellTiter-Glo, qHTS, dose response (AID 1347065; cut-off not given, nearly all actives have AC50 up to about 26 µM;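 also: cells exposed to compound for 48 hours before ATP readout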); settings: CellTiter-Glo ATP luminescence
# [2] = growth inhibition of DIPG cells – cell-based, MIPE4.0 library, CellTiter-Glo luminescence, qHTS (AID 1347066; cut-off not given, nearly all actives have AC50 up to about 30 µM;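 also: cells exposed to compound for 48 hours before readout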); settings: SU-DIPG-VI viability, CellTiter-Glo ATP luminescence
# [3] = JHH-DIPG-1 glioma cell viability, MIPE5.0 library, CellTiter-Glo luminescence, qHTS (AID 1347067; cut-off not given, nearly all actives have AC50 up to about 26 µM;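 also: cells exposed to compound for 48 hours before readout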); settings: JHH-DIPG-1 glioma viability, CellTiter-Glo ATP luminescence
# [4] = growth inhibition of DIPG cells – cell-based, MIPE5.0 library, qHTS (AID 1347068; cut-off not given, nearly all actives have IC50 up to about 30 µM); settings: SU-DIPG-XXV viability
# [5] = viability loss with induced miR-34 in A549 – imaging, A549 dox-inducible miR-34, nuclei and caspase counts, primary screen (AID 1347080;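 active = compounds whose cell count with miR-34 switched on is under 0.7 times the count with it off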); settings: A549 miR-34 inducible, Hoechst nuclei count, 48 h
# [6] = MELAS cybrid and Rieske KO viability enhancers – cell-based, MELAS cybrids, Rieske KO mouse fibroblasts, CellTiter-Glo, primary screen (AID 1508586;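 active = mean z-score across replicates of 1.96 or higher in either the MELAS or the Rieske mutant cell line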;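 also: z relative to plate mean and SD of compound and empty wells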); settings: low glucose
# [7] = galactose survival enhancers in mitochondrial complex I cybrids – cell-based, galactose medium, ATP luminescence, primary screen (AID 1645843;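 active = z-score of at least 1.8 in each of two replicates, scored against plate mean and spread of sample wells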;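 also: positive z means more ATP and so rescue of galactose-driven cybrid death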); settings: complex I mutant cybrid cells, 72 h, stronger effect = higher value
# [8] = molecular target: NAD(+) hydrolase SARM1 (Homo sapiens) (UniProt Q6SZW1); experiment: blocking NAD cleavage by SARM1 SAM-TIR – cell lysate, NAD-Glo luminescence (AID 1508614;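 active = compound whose remaining NAD level is above about 45 nM, limit read from the data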;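 also: higher remaining NAD means stronger inhibition of SARM1 NADase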); settings: SAM-TIR HEK293T lysate NADase, at 1 µM, stronger effect = higher value
# [9] = molecular target: Mitogen-activated protein kinase 7 (Homo sapiens) (UniProt Q13164); experiment: Gal4-ERK5 driven luciferase induction – cell-based, HTS, primary screen (AID 1508626;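 active = luciferase signal above three times the same-plate solvent-only control wells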;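 also: luciferase driven by Gal4-ERK5 fusion binding five Gal4 sites before minimal TATA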); settings: HeLa Gal4-ERK5 transactivation, 18 h, at 5 µM, stronger effect = higher value
# [10] = chitosan synthesis blockers in C. neoformans – flow cytometry, Cibacron Brilliant Red staining (AID 1347148; call rule not given here;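 also: compound exposure lasted three days at 37 degrees C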); settings: Cryptococcus neoformans chitosan, stronger effect = lower value; at 10 µM unless noted
# [11] = compounds altering HSF1 focus formation in cells – imaging, Selleck Cancer Library (AID 1347162; in the data active = plate-normalised HSF1 focus index below about 0.46); settings: human cells, HSF1 nuclear foci imaging, at 10 µM; SSMD: measured here: HSF1 foci SSMD mean; cell count: measured here: cell number; plate-normalised HSF1 focus index: stronger effect = lower value
# [12] = drug combination growth inhibition, ovarian cancer – cell-based, oncology-focused library, rucaparib conditional, profiling panel (AID 1508598); settings: patient-derived ovarian cancer cells, CellTiter-Glo viability, 144 h, stronger effect = lower value
# [13] = stronger effect = lower value, cell number ratio, induced over uninduced
# [14] = measured here: relative caspase fold change +Dox/-Dox
# [15] = measured here: total cells with miR-34 induction, stronger effect = lower value
# [16] = measured here: total cells without miR-34 induction
# [17] = MELAS cybrid survival, CellTiter-Glo 48 h, stronger effect = higher value
# [18] = Rieske KO mouse fibroblast survival, CellTiter-Glo 72 h
# Sequence of NAD(+) hydrolase SARM1 (Homo sapiens) (Q6SZW1 whole entry, looked up, the tested form may be a part): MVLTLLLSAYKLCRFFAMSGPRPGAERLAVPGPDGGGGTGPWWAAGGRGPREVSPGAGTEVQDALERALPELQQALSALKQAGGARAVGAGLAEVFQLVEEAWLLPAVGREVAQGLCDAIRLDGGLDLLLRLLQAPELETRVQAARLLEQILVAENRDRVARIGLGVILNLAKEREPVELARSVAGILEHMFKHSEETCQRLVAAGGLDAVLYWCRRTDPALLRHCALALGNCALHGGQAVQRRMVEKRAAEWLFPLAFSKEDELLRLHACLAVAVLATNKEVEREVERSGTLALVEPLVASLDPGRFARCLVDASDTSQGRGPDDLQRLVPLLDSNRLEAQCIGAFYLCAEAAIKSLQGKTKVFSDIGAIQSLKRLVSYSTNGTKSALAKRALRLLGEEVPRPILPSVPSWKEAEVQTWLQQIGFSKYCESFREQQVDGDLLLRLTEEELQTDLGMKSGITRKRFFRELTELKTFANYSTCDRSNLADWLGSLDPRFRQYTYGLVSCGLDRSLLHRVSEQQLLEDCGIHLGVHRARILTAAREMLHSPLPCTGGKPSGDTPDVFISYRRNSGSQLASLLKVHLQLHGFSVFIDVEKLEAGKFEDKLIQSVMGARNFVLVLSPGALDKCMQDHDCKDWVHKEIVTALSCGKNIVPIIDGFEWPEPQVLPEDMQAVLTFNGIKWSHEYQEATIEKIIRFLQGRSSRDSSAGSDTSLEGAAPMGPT
# Sequence of Mitogen-activated protein kinase 7 (Homo sapiens) (Q13164 whole entry, looked up, the tested form may be a part): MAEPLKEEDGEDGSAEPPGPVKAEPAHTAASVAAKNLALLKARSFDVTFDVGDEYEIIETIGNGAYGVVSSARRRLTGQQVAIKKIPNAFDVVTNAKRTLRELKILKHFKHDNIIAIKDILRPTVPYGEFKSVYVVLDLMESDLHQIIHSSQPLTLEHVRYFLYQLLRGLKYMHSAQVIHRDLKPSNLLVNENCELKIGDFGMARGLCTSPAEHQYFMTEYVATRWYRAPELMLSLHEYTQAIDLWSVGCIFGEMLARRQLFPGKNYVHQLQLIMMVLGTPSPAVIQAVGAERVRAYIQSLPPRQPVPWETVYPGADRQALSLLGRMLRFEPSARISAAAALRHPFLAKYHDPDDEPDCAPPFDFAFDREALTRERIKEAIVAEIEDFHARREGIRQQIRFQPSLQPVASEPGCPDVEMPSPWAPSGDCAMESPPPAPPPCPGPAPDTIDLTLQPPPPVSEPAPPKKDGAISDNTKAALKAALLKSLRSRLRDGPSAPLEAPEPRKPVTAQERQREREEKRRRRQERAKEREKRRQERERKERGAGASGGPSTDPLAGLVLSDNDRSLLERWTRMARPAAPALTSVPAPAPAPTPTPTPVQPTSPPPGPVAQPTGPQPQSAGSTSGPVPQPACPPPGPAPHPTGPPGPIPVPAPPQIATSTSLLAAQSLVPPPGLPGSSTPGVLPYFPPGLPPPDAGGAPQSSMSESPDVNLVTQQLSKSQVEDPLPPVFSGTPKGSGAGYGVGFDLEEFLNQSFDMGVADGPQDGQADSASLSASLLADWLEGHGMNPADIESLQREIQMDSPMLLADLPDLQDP
compound,measurement,setting,value
CN(C)CC/C=C1/c2ccccc2COc2ccc(CC(=O)O)cc21,outcome,[1],inactive
same,outcome,[2],inactive
same,outcome,[3],inactive
same,outcome,[4],inactive
same,fold change,[5]; [13],0.88 (inactive)
same,fold change,[5]; [14],0.692
same,cell count,[5]; [15],9640
same,cell count,[5]; [16],10900
same,z-score,[6]; [17],0.699 (inactive) and 0.823 (inactive)
same,z-score,[6]; [18],-0.41 and 0.615
same,z-score,[7],0.505 (inactive)
C[C@]12CC[C@@H]3c4ccc(O)cc4CC[C@H]3[C@@H]1C[C@@H](O)[C@@H]2O,outcome,[1],inactive
same,outcome,[2],inactive
same,AC50,[3],23.5 µM (active)
same,outcome,[4],inactive
same,fold change,[5]; [13],0.957 (inactive) and 0.899 (inactive)
same,fold change,[5]; [14],0.729 and 1.36
same,cell count,[5]; [15],9380 and 8690
same,cell count,[5]; [16],9810 and 9670
same,z-score,[6]; [17],0.707 (inactive) and -0.312 (inactive)
same,z-score,[6]; [18],0.79 and 0.38
same,remaining NAD,[8],10 nM (inactive)
same,luciferase signal,[9],64 AU (inactive)
same,z-score,[7],0.76 (inactive)
CC1=NN(c2ccccc2)C(=O)C1,outcome,[1],inactive
same,outcome,[2],inactive
same,outcome,[3],inactive
same,outcome,[4],inactive
same,fold change,[5]; [13],0.988 (inactive) and 0.936 (inactive) and 0.929 (inactive)
same,fold change,[5]; [14],0.941 and 1.18 and 0.593
same,cell count,[5]; [15],5320 and 7500 and 8540
same,cell count,[5]; [16],5390 and 8010 and 9190
same,fold fluorescence,[10],4.15 [at 287 µM] (inactive)
same,z-score,[6]; [17],-0.423 (inactive)
same,z-score,[6]; [18],0.67
same,remaining NAD,[8],10 nM (inactive)
same,z-score,[7],1.25 (inactive)
O=C(O)CSCC(=O)NC1CCSC1=O (centres undefined),outcome,[1],inactive
same,outcome,[2],inactive
same,outcome,[3],inactive
same,outcome,[4],inactive
same,fold change,[5]; [13],0.961 (inactive) and 0.85 (inactive)
same,fold change,[5]; [14],0.755 and 1.41
same,cell count,[5]; [15],8260 and 8130
same,cell count,[5]; [16],8600 and 9570
same,z-score,[6]; [17],-0.199 (inactive)
same,z-score,[6]; [18],0.356
same,remaining NAD,[8],10 nM (inactive)
Cc1nc(-c2ccc(OCC(C)C)c(C#N)c2)sc1C(=O)O,outcome,[1],inactive
same,outcome,[2],inactive
same,outcome,[3],inactive
same,outcome,[4],inactive
same,fold change,[5]; [13],0.998 (inactive) and 0.915 (inactive)
same,fold change,[5]; [14],0.915 and 0.811
same,cell count,[5]; [15],8870 and 7400
same,cell count,[5]; [16],8880 and 8080
same,SSMD,[11],1.2
same,cell count,[11],6840
same,plate-normalised HSF1 focus index,[11],1.06 (inactive)
same,z-score,[6]; [17],0.976 (inactive)
same,z-score,[6]; [18],0.13
same,viability,"[12]; at 0.000305 µM, OCI-C5x cells, with rucaparib 10 µM, 100% = cells with rucaparib alone",118% (inactive)
same,viability,"[12]; at 0.000305 µM, OCI-C5x cells, without rucaparib",111% (inactive)
same,viability,"[12]; at 0.000305 µM, OCI-P5x cells, with rucaparib 20 µM, 100% = cells with rucaparib alone",91.2% (active)
same,viability,"[12]; at 0.000305 µM, OCI-P5x cells, without rucaparib",99.9% (active)
same,viability,"[12]; at 0.00122 µM, OCI-C5x cells, with rucaparib 10 µM, 100% = cells with rucaparib alone",115% (inactive)
same,viability,"[12]; at 0.00122 µM, OCI-C5x cells, without rucaparib",122% (inactive)
same,viability,"[12]; at 0.00122 µM, OCI-P5x cells, with rucaparib 20 µM, 100% = cells with rucaparib alone",102% (inactive)
same,viability,"[12]; at 0.00122 µM, OCI-P5x cells, without rucaparib",99.6% (active)
same,viability,"[12]; at 0.00488 µM, OCI-C5x cells, with rucaparib 10 µM, 100% = cells with rucaparib alone",112% (inactive)
same,viability,"[12]; at 0.00488 µM, OCI-C5x cells, without rucaparib",109% (inactive)
same,viability,"[12]; at 0.00488 µM, OCI-P5x cells, with rucaparib 20 µM, 100% = cells with rucaparib alone",109% (inactive)
same,viability,"[12]; at 0.00488 µM, OCI-P5x cells, without rucaparib",100% (inactive)
same,viability,"[12]; at 0.0195 µM, OCI-C5x cells, with rucaparib 10 µM, 100% = cells with rucaparib alone",111% (inactive)
same,viability,"[12]; at 0.0195 µM, OCI-C5x cells, without rucaparib",110% (inactive)
same,viability,"[12]; at 0.0195 µM, OCI-P5x cells, with rucaparib 20 µM, 100% = cells with rucaparib alone",105% (inactive)
same,viability,"[12]; at 0.0195 µM, OCI-P5x cells, without rucaparib",104% (inactive)
same,viability,"[12]; at 0.0781 µM, OCI-C5x cells, with rucaparib 10 µM, 100% = cells with rucaparib alone",109% (inactive)
same,viability,"[12]; at 0.0781 µM, OCI-C5x cells, without rucaparib",112% (inactive)
same,viability,"[12]; at 0.0781 µM, OCI-P5x cells, with rucaparib 20 µM, 100% = cells with rucaparib alone",104% (inactive)
same,viability,"[12]; at 0.0781 µM, OCI-P5x cells, without rucaparib",108% (inactive)
same,viability,"[12]; at 0.313 µM, OCI-C5x cells, with rucaparib 10 µM, 100% = cells with rucaparib alone",110% (inactive)
same,viability,"[12]; at 0.313 µM, OCI-C5x cells, without rucaparib",109% (inactive)
same,viability,"[12]; at 0.313 µM, OCI-P5x cells, with rucaparib 20 µM, 100% = cells with rucaparib alone",97.1% (active)
same,viability,"[12]; at 0.313 µM, OCI-P5x cells, without rucaparib",109% (inactive)
same,viability,"[12]; at 1.25 µM, OCI-C5x cells, with rucaparib 10 µM, 100% = cells with rucaparib alone",108% (inactive)
same,viability,"[12]; at 1.25 µM, OCI-C5x cells, without rucaparib",118% (inactive)
same,viability,"[12]; at 1.25 µM, OCI-P5x cells, with rucaparib 20 µM, 100% = cells with rucaparib alone",102% (inactive)
same,viability,"[12]; at 1.25 µM, OCI-P5x cells, without rucaparib",109% (inactive)
same,viability,"[12]; at 5 µM, OCI-C5x cells, with rucaparib 10 µM, 100% = cells with rucaparib alone",118% (inactive)
same,viability,"[12]; at 5 µM, OCI-C5x cells, without rucaparib",134% (inactive)
same,viability,"[12]; at 5 µM, OCI-P5x cells, with rucaparib 20 µM, 100% = cells with rucaparib alone",103% (inactive)
same,viability,"[12]; at 5 µM, OCI-P5x cells, without rucaparib",108% (inactive)
same,remaining NAD,[8],10 nM (inactive)
